APEX1 inh = blocks human APE1 abasic DNA cleavage | Potency, µM (doses to about 65.8 µM), most hits filed as inhibitors | AID 2517 | actives 0.35% (n = 350,000) | recombinant APE1, TAMRA/BHQ-2 abasic DNA cleavage fluorescence; note: nearly all actives have a fitted effect of over 55% in size
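Enzyme (0.75 nM final) and test compound are incubated 15 min at room temperature before adding 50 nM quenched THF abasic-site duplex. Cleavage dequenches TAMRA, followed at 525/598 nm over three reads one minute apart.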
WRN helicase inh = WRN helicase (human) inhibition | Q14191 | WRN helicase unwinding, fluorescent forked duplex, kinetic | Potency, µM (highest dose often 114 µM), usual class: inhibitors | actives 0.46% (n = 360,000) | AID 651768; note: nearly all actives have a fitted effect of over 55% in size
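Kinetic red-fluorescence monitoring (525/598 nm) tracks WRN helicase activity after 100 nM fluorophore-quencher forked duplex and 2 mM ATP are added to 20 nM enzyme pretreated 15 min at room temperature with compound.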
RECQ1 inh = blocks DNA unwinding by human RECQ1; P46063; RECQ1 DNA unwinding, red fluorescence kinetic read; actives 0.54% (n = 240,000); Potency, µM (top dose mostly 57.3 µM), hits mostly inhibitors; AID 2549; note: nearly all actives have a fitted effect of over 30% in size
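RECQ1T1 50 nM; forked duplex (20 bp + 30-nt ss tails) 200 nM, ATP 2 mM final; pH 8.0, 2 mM MgCl2, 2.5 ug/ml poly(dI-dC); 15 min compound preincubation; discontinuous kinetic read over 2 h at RT.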
ERG Ets-DNA blk = blocks human ERG Ets domain binding to DNA; actives 0.028% (n = 370,000); fluorescence polarization, His-ERG Ets domain / labelled DNA; Potency, µM (highest dose often 76.9 µM), most hits filed as inhibitors; P11308; AID 624246; active = well fitted inhibition curve with a large enough effect in the polarisation, with a control signal flat; inconclusive = small, poorly fitted or top-dose-only effect, or effect the other way, or a change in a side signal; inactive = no such curve, though single readings can be large or run the other way; the % refers to the polarisation;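 note: polarization taken with two DNA probes labelled with fluorescein and Texas red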
Target sequence (P11308 whole entry, looked up, the tested form may be a part): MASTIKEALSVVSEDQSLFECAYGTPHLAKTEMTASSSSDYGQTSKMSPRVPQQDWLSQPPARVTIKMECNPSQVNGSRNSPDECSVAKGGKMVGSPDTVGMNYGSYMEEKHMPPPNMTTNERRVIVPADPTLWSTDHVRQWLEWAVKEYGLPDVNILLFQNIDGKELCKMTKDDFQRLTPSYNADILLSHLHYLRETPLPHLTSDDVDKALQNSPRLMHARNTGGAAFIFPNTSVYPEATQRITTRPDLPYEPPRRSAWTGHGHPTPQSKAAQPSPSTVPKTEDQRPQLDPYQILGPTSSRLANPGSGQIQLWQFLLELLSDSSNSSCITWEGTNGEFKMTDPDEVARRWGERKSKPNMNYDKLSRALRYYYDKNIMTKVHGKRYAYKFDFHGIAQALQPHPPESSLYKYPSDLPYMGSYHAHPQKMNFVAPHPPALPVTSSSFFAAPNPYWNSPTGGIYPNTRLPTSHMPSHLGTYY
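His-tagged ERG Ets domain (1 uM in the protein solution; 300mM KCl, 50mM Tris-HCl, 1mM EDTA, 1mM DTT, pH 7.5) received compound, then a probe mix of 5 nM fluorescein-DNA and 100nM Texas-615-DNA. Fluorescence polarization was read for both dyes.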
KAT2A inh = GCN5L2 (KAT2A) acetyltransferase inhibition. Potency, µM (top dose mostly 58.9 µM), hits mostly inhibitors. actives 0.21% (n = 390,000). GCN5L2 HAT assay, ThioGlo1 CoA-SH fluorescence
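GCN5L2 (20nM final) in 50mM HEPES, 0.1mM EDTA pH 7.5, 0.01% Tween-20 was preincubated 15 min at room temperature with compound, then given ThioGlo1 (50uM), H3(1-25) peptide (75uM) and acetyl-CoA (70uM); CoA-thiol fluorescence (Ex340/Em540) was read at 0 and 20 min.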
BLM helicase inh = Bloom syndrome helicase (human) inhibition. P54132. recombinant BLM DNA unwinding, fluorescence dequenching. Potency, µM (highest dose often 56.1 µM), actives largely listed as inhibitors. actives 0.2% (n = 350,000). AID 2528; note: nearly all actives have a fitted effect of over 35% in size
Each line names hits and unclear results; the compound was inactive in the other large screens; ! = a repeat was not active. Hits are enriched below; roughly 0.88% of the tested compounds scored in any of these assays. Unless noted, calls come from the whole dose curve; as a rule, active = well fitted curve in the direction sought with a large enough effect; inconclusive = small, poorly fitted or top-dose-only effect, or another doubt; inactive = no such curve, though single readings can be large; an effect the other way counts as inactive or inconclusive.

CCOc1ccc(NC(=O)c2cccc(-n3cccc3)c2)cc1S(=O)(=O)N1CCOCC1	APEX1 inh 1.3µM, KAT2A inh inconclusive (no result: WRN helicase inh, RECQ1 inh, ERG Ets-DNA blk, BLM helicase inh)
CC(C)(C)n1ncc2c(=O)n(Cc3ccc(F)c(F)c3F)cnc21	none (no result: WRN helicase inh, RECQ1 inh, ERG Ets-DNA blk, KAT2A inh, BLM helicase inh)
COc1ccc(OC)c2c1C(=O)C(Cl)=C(Cl)C2=O	KAT2A inh 13µM
CC(C)C[C@H](NC(=O)CNC(=O)[C@H](CCC(N)=O)NC(=O)[C@H](CC(C)C)NC(=O)[C@H](CC(C)C)NC(=O)[C@H](CCCNC(=N)N)NC(=O)[C@H](CCC(N)=O)NC(=O)[C@H](CC(C)C)NC(=O)[C@H](CCCNC(=N)N)NC(=O)[C@H](C)NC(=O)CNC(=O)[C@H](CCC(=O)O)NC(=O)[C@H](CCCNC(=N)N)NC(=O)[C@H](CC(C)C)NC(=O)[C@H](CCCNC(=N)N)NC(=O)[C@H](CO)NC(=O)[C@H](CC(C)C)NC(=O)[C@H](CCC(=O)O)NC(=O)[C@H](CO)NC(=O)[C@@H](NC(=O)[C@H](Cc1ccccc1)NC(=O)[C@@H](NC(=O)CNC(=O)[C@H](CC(=O)O)NC(=O)[C@H](CO)NC(=O)[C@@H](N)Cc1cnc[nH]1)[C@@H](C)O)[C@@H](C)O)C(=O)N[C@H](C(N)=O)C(C)C	none (no result: WRN helicase inh, ERG Ets-DNA blk)
COc1cc(/C=N\N=C2/SC(CC(=O)O)C(=O)N2c2ccc(O)cc2)ccc1O (centres undefined)	none (no result: ERG Ets-DNA blk)
COc1ccc(OC)c2c1C(=O)c1ccccc1C2=O	APEX1 inh inconclusive, WRN helicase inh inconclusive, ERG Ets-DNA blk 32µM
Cc1ccc(C(=O)N/N=C/c2cccc(OC(=O)/C=C/c3ccco3)c2)cn1	APEX1 inh 14µM, RECQ1 inh inconclusive
N#CC(C#N)=C1C=CC=CN1/C(=C\c1ccco1)C(=O)c1ccc(Br)cc1	WRN helicase inh 56µM
CCn1c(C(=O)N2CCCC(C(=O)N3CCN(c4ccccc4)CC3)C2)cc2sccc21 (centres undefined)	none (no result: APEX1 inh, WRN helicase inh, RECQ1 inh)
O=C(Nc1ccc2oc(-c3ccccc3F)nc2c1)c1ccc([N+](=O)[O-])o1	APEX1 inh 2.7µM (no result: RECQ1 inh)
COc1ccc(N)c2c1C(=O)c1ccccc1C2=O	APEX1 inh inconclusive, WRN helicase inh 20µM, ERG Ets-DNA blk inconclusive
Cc1ccc(/C=C/C(=O)N2CC(=O)Nc3ccccc32)o1	KAT2A inh 22µM
CCOC(=O)OCC1OC(C#Cc2ccc(C(C)(C)C)cc2)C=CC1OC(=O)OCC (centres undefined)	APEX1 inh inconclusive (no result: WRN helicase inh, ERG Ets-DNA blk, KAT2A inh)
O=C(CCl)N1N=C(c2ccco2)CC1c1ccco1 (centres undefined)	WRN helicase inh 56µM (no result: RECQ1 inh)
CNC(=O)c1nnsc1S(=O)(=O)c1ccc(Cl)cc1	WRN helicase inh 7.9µM, KAT2A inh inconclusive
N/C(=N\N=C\c1ccc(Cl)cc1)N/N=C/c1ccc(Cl)cc1	none (no result: APEX1 inh, WRN helicase inh, RECQ1 inh, ERG Ets-DNA blk)
N#CC(C#N)=C1C=CC=CN1/C(=C\c1ccco1)C(=O)c1ccccc1	WRN helicase inh 18µM
CCN(CC)c1ccc(/C=C(\C#N)C(=O)c2ccc(Br)cc2)cc1	WRN helicase inh 28µM, RECQ1 inh inconclusive, ERG Ets-DNA blk inconclusive, BLM helicase inh inconclusive
Nc1ccc(O)c2c1C(=O)c1ccccc1C2=O	WRN helicase inh 32µM, KAT2A inh inconclusive, BLM helicase inh 14µM
CC(/C=C/c1ccco1)=N/NC(=O)c1ccc(C)nc1	none
COC(=O)c1ccccc1NC(=O)c1noc2c1CSc1ccccc1-2	none (no result: APEX1 inh, WRN helicase inh, RECQ1 inh)
